# Shown are actives, neighbours in structure and some others; about 19% of the full set was active somewhere.
# TDP1 cell CPT = qHTS for Inhibitors of human tyrosyl-DNA phosphodiesterase 1 (TDP1): qHTS in cells in presence of CPT; chicken DT40 Tdp1-/-;hTDP1 cells + 20 nM CPT, ATP luminescence, 48 h; 420,000 tested, 12% active; AID 686979, 2013; Potency, µM (top dose mostly 46.2 µM), for the others: at the highest dose activity change, negative = growth inhibition, most hits filed as inhibitors; also: potency is read from the fitted curve at half-maximal effect; nearly all actives have a fitted effect of over 55% in size
#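 Chicken DT40 Tdp1-/- cells stably complemented with human TDP1 were seeded at 400 cells/well in medium containing 20 nM camptothecin, exposed to pin-transferred compounds, and grown at 37 °C for at least 48 hr. Viability was read as ATP luminescence.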
# HT1080-NT tox = qHTS for induction of synthetic lethality in tumor cells producing 2HG: qHTS for the HT-1080-NT fibrosarcoma cell line. AID 686970, 2013. Potency, µM (highest dose often 46.1 µM), for inactives: at the top dose activity, negative = less viability, hits mostly cytotoxic. HT-1080-NT fibrosarcoma viability, CellTiter-Glo ATP luminescence, 48 h. 360,000 tested, 1.6% active;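 also: NT is the 2HG producing partner of a matched IDH1 knockdown line; potency is read from the fitted curve at half-maximal effect; 0% = DMSO-treated cells and -100% = media-only wells without cells; nearly all actives have a fitted effect of over 55% in size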
#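 Luminescent CellTiter-Glo readout after 48 hours of compound exposure at 37 degrees C defined viability of HT-1080-NT cells. Activity was normalized to DMSO wells and cell-free media wells; concentration-response curves were fitted and assigned curve classes.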
# HT1080 IDH1KD tx = qHTS for induction of synthetic lethality in tumor cells producing 2HG: qHTS for the HT-1080-IDH1KD cell line | HT-1080 IDH1 knockdown viability, ATP luminescence, 48 h | Potency, µM (top dose mostly 46.1 µM), for the others: at the highest dose activity, negative = toxicity, actives largely listed as cytotoxic | 360,000 tested, 2% active;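 also: potency is read from the fitted curve at half-maximal effect; 0% = DMSO wells and -100% = cell-free medium wells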
#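 In this qHTS, HT-1080 cells depleted of IDH1 are exposed for 48 h at 37 °C to compound titrations. Toxicity is scored from CellTiter-Glo luminescence, with DMSO as full viability and medium alone as none.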
# IL-1B inflam inh = qHTS for Inhibitors of Inflammasome Signaling: IL-1-beta AlphaLISA Primary Screen; THP-1 LPS/ATP IL-1B secretion, AlphaLISA, 16 h; hits give low values; activity change, % at 57.5 µM; AID 743279, 2014; 360,000 tested, 4.7% active; in the data active = activity change below about -50%; inconclusive = mostly about -30% to -49%
#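 Secreted IL-1B measured by AlphaLISA bead assay after 16 h compound exposure of THP-1 cells; compounds (final up to 57.5 uM) added 1 h before LPS (250 ng/mL) and ATP (1.25 mM) stimulation; lower signal means less secretion.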
# DT40 TDP1 no CPT = qHTS for Inhibitors of human tyrosyl-DNA phosphodiesterase 1 (TDP1): qHTS in cells in absence of CPT. DT40 Tdp1-/- hTDP1 cells, no CPT, ATP luminescence, 48 h. 420,000 tested, 15% active. Potency, µM (doses to about 46.2 µM), for inactives: at the highest dose activity change, negative = growth inhibition, most hits filed as inhibitors; also: potency is read from the fitted curve at half-maximal effect; nearly all actives have a fitted effect of over 55% in size
#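 Readout: luminescence from CellTiter-Glo after 30 min in the dark at RT. Cells: DT40 Tdp1-/- with stable hTDP1, 400/well. Exposure: compounds alone, ≥48 hr, 37 °C.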
# * = called active by the depositor; ? = inconclusive; . = not tested or not shown; [ ] = another dose, or the depositor's remark. Unless noted, calls follow the shape of the dose curve; as a rule, active = well fitted curve in the direction sought with a large enough effect; inconclusive = small, poorly fitted or top-dose-only effect, or another doubt; inactive = no such curve, though single readings can be large; an effect the other way counts as inactive or inconclusive. Unless noted, % is scaled to controls: 0 for no effect and ±100 for the full control effect.
SMILES,TDP1 cell CPT,HT1080-NT tox,HT1080 IDH1KD tx,IL-1B inflam inh,DT40 TDP1 no CPT
COc1ccc(/C(N)=N/OC(=O)c2ccc3c(c2)OCO3)cc1OC,21µM*,?,0%,-62*,?
CC(C)(C)NC(=O)C(c1cccnc1)N(C(=O)c1ccc(Cl)nc1)C1CCCC1 (configuration not stated),-4%,12%,13%,1,-11%
CCN(CC)c1nc2c3c(nc4c(c3c1C#N)CC(=O)N4c1ccc(Cl)cc1)NC(C)=N2,?,-1%,-1%,-8,18µM*
CCCCCC(=O)N1C[C@@H](n2cc(C3CC3)nn2)[C@H](O)C[C@@H]1c1ccc(C)cc1,?,-5%,-12%,4,13µM*
CSc1nn(Cc2cccc(Cl)c2)c(N(C(C)=O)C(C)=O)c1S(=O)(=O)c1ccccc1,?,.,.,.,21µM*
O=C(Nc1nc2ccc(F)cc2s1)c1ccccn1,0.65µM*,?,8.2µM*,-95*,0.52µM*
COCc1nc2ccccc2n1Cc1c(F)cccc1Cl,18µM*,5%,-1%,3,13µM*
CCCCN1C(=O)C(CC(=O)NC2CCCC2)CC(C(=O)N2CCCCCC2)=C1C (configuration not stated),-5%,-4%,4%,.,-18%
COc1cccc(Cn2c(Oc3ccccc3)nc3c2c(=O)n(C)c(=O)n3C)c1,-30%,-22%,-20%,19,?
O=C(NCCc1nnc2n1CCN(Cc1c(F)cccc1F)CC2)c1ccc(F)cc1,10%,.,.,.,-10%
C/C(=N\Nc1nc(C)cc(-c2ccccc2)n1)c1cccc(N)c1,?,-8%,-1%,5,21µM*
CCN(Cc1cnn(C)c1)C(=O)c1cc(COc2cc(C)c(Cl)c(C)c2)on1,?,?,-26%,-3,?
N[C@H](CCCP(=O)(O)O)C(=O)O,4%,.,.,.,-3%
COc1ccc(Cl)cc1Nc1nc(C)nc2c1nnn2Cc1ccccc1,-12%,15%,18%,36,?
CCC1(C2CCN(C(=O)c3ccc(C)c(C)c3)CC2)NC(=O)N(CCc2scnc2C)C1=O (configuration not stated),-4%[9.04 µM],.,.,.,-23%
CCOC(=O)c1c(C)sc2c1N(C(C)=O)c1cc(Cl)ccc1S2,?,-20%,-28%,-15,16µM*
CCN(CC)S(=O)(=O)c1cccc(C(=O)Nc2cc(C)nn2-c2ccccc2)c1,2%,-14%,2%,22,?
COc1ccc(-c2c(NC(=O)c3ccco3)oc3c(C)cccc3c2=O)cc1,-24%,-8%,0%,4,-11%
Cc1cc(CN2CCCC(N3CCc4ccccc4C3)C2)cc(C)c1O (configuration not stated),13µM*,1%,6%,-9,?
O=C(CSc1ccc(-c2cccnc2)nn1)Nc1ccc(F)cc1,-22%,0%,-6%,1,-6%
CCOC(=O)c1[nH]c2ccccc2c1NC(=O)c1ccccc1OCC,0.65µM*,.,.,.,0.73µM*
CCOC(=O)C1C(=O)CC(C)(O)C(C(=O)OCC)C1c1cccs1 (configuration not stated),8%,9%,8%,-1,0%
CCCCCCNC(=O)OC12CN(C(=O)OC(C)C)N(C(=O)OC(C)C)CC1(O)CN(S(=O)(=O)c1ccc(C)cc1)C2 (configuration not stated),?,-28%,?,-26,21µM*
Cc1nc2ccccc2n1CCOc1ccccc1,?,-25%,-16%,?,?
Cc1ccc(C)c(Nc2nc3nonc3nc2Nc2cccc(C)c2C)c1,3.7µM*,.,.,.,2.9µM*
SMILES,TDP1 cell CPT,HT1080-NT tox,HT1080 IDH1KD tx,IL-1B inflam inh,DT40 TDP1 no CPT
Cc1cc(C)cc(SCc2noc(C(=O)NCCC(C)C)c2C(=O)NCCC(C)C)c1,?,21%,26%,23,?
CC1CC(=O)Nc2ccccc2N1C(=O)CSc1ccc2ccccc2n1 (configuration not stated),16µM*,1%,0%,-9,?
CCCC(=O)N1CCN(c2ccc(NC(=O)c3cccs3)cc2Cl)CC1,-25%,-4%,2%,-84*,-16%
Cc1noc(C)c1COC(=O)CCN1c2ccccc2Sc2ccccc21,?,1%,-8%,-16,21µM*
Cc1ncsc1CCC(=O)N1CCCC(c2nc(-c3ccncc3)ncc2-c2ccccc2)C1 (configuration not stated),9%[9.04 µM],.,.,.,21µM*
CN1C(=O)C(O)(C2COC(C)(C)CC2=O)c2cc(Br)ccc21 (configuration not stated),5.8µM*,?,?,57,4.6µM*
O=C(Nc1ccc(Cl)cc1)N1CCN(Cc2ccc3c(c2)OCO3)CC1,-13%,-5%,-22%,0,-22%
CCCCN(Cc1ccco1)S(=O)(=O)c1csc(C(N)=O)c1,?,-4%,-5%,-7,?
O=C(C1CCCC1)N1CCC(CC2CC(c3cccc(Br)c3)=NO2)(C(=O)NCC2CCCCC2)CC1 (configuration not stated),16µM*,-8%,-6%,0,?
C=CCn1c2ccccc2c2nnc(SCC(=O)O)nc21,-1%,-3%,6%,15,-5%
COc1ccc(OC)c2[nH]c(=O)c(CCNC(=O)c3ccc(S(=O)(=O)N4CCCC4)cc3)cc12,?,-3%,5%,6,?
O=C(CSc1nnnn1-c1ccc(C(=O)O)cc1)NC1CCCCC1,4%,6%,5%,3,2%
CN(C(=O)CSc1nnc(-c2ccc(Cl)cc2)n1CC1CCCO1)C1CCS(=O)(=O)C1 (configuration not stated),-4%,9%,17%,-1,-4%
Cc1ccc(Sc2c(C(=O)NCc3ccccc3C)[nH]c3ccccc23)cc1,?,.,.,.,-55%
CCn1c(C)[n+](Cc2ccccc2)c2ccc(C(=O)OC)cc21,2%,-1%,-3%,-12,-25%
O=C(C[C@@H]1CC[C@@H]2[C@H](COC[C@H](O)CN2C(=O)Nc2ccc(F)cc2)O1)NCCc1ccncc1,-4%,-1%,-10%,10,-6%
N#Cc1ccc(C(=O)Nc2cccc3ccccc23)c(F)c1,28%,24%,12%,-4,2%

# Bioassay records from PubChem BioAssay.
